In PubChem BioAssay:
Results filed as inconclusive are left out. Activity calls are given as the source filed them.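 Rule for the calls, unless noted: active = growth inhibition above 25% in both replicates, a cutoff set 3 SD above the mean; inconclusive = above 25% in only one replicate; inactive = the rest.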

Legend:
[1] = biological target: Pantothenate synthetase (Mycobacterium tuberculosis (strain ATCC 25618 / H37Rv)) (UniProt P9WIL5); assay: Coupled enzyme confirmation of inhibitors against recombinant Mtb PanC (AID 375; call rule not given here;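 note: 0% = full reaction with vehicle and 100% = no enzyme background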); settings: coupled enzyme assay; at 10 µM, stronger effect = higher value
[2] = Her2 expression decrease, cell viability multiplex – SKBR3 breast tumor cells, AlphaScreen, ATP viability, primary screen (AID 461;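 active = Her2 level under about 52% in both replicate screens, with viability over 70% of control, limit read from the data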;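 for Her2 level: lower value means less Her2 protein in the cells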;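 for viability: percent of carrier control wells set as 100% viability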); settings: SKBR3 Her2 protein level, 18-24 h, measured here: SKBR3 viability, ATP luminescence, at 10 µM
[3] = biological target: Receptor tyrosine-protein kinase erbB-2 (Homo sapiens) (UniProt P04626); assay: as above; settings: 18-24 h, at 10 µM, stronger effect = lower value
[4] = reduced viability of SK-BR-3 breast cancer cells – cell-based, 24 h, human, pilot screen (AID 572;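 active = viability at or below 10% of carrier control in both of two separate runs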;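 note: compound exposure lasted between 18 and 24 h rather than exactly 24 h; 100% = carrier-treated control wells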); settings: SK-BR-3 viability, CellTiter-Glo luminescence, at 10 µM, stronger effect = lower value
[5] = HUVEC growth inhibition – cell-based, human, primary screen (AID 575;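 active = viability at or below 30% in both replicate assays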;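 note: 100% = median of untreated cell wells with 0.1% DMSO on each plate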); settings: HUVEC proliferation, CellTiter-Glo luminescence, 72 h; at 10 µM; stronger effect = lower value
[6] = H69AR cell proliferation blockers – human, duplicate replicates, primary screen (AID 580;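 active = viability at or under a set limit in both replicates, limit being median viability minus 3 SD, cut at about 48% in these data, passing the limit was not always enough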;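 note: 100% = mean luminescence of untreated wells and 0% = no signal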); settings: H69AR lung tumor cells viability, ATP luminescence, 72 h; at 10 µM; stronger effect = lower value
[7] = MRP1 drug-resistance reversers in H69AR cells – cell-based, doxorubicin co-treatment, pilot screen (AID 601;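 active = viability loss from added drug above about 55%, and viability with drug at most 40%, in both replicates, limit read from the data, passing the limit was not always enough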); settings: CellTiter-Glo, 72 h, at 10 µM; for differential viability (reversal): stronger effect = higher value
[8] = yeast transport mutant growth inhibition pilot in 384-well plates, post-Golgi transport modulator project (AID 636; in the data active = inhibition above about 31%); settings: absorbance 615 nm, about 18 h, stronger effect = higher value
[9] = growth suppression of yeast trafficking mutant, preliminary HTS, modulators of trafficking downstream of Golgi apparatus project, 1536-format plate, OD 615 nm (AID 637; in the data active = inhibition above about 30%); settings: yeast transport mutant growth, absorbance 615 nm, 18 h; stronger effect = higher value
[10] = S. cerevisiae growth inhibition in permissive medium (OD615), pilot counter-assay for S. cerevisiae lifespan shortening project, permissive growth control (AID 705); settings: OD615, 24 h, at 10 µM, stronger effect = higher value
[11] = S. cerevisiae growth inhibition in restrictive medium, OD615, pilot screen, restrictive growth control, yeast lifespan reduction project (AID 706;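 active = growth inhibition above a set limit, 3 SD over mean compound inhibition, in both replicates, cut at about 43% in these data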;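 note: modified DeaD lifespan yeast strain shifted to restrictive glucose medium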); settings: OD615, 48 h, at 10 µM, stronger effect = higher value
[12] = doxorubicin toxicity protection in MRP-1 cells – H69AR cells, CellTiter-Glo, duplicate, MRP-1 activator project, pilot screen (AID 807;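 active = viability increase at or above a cutoff of the median across tested compounds plus 3 SD, cut at about 8.5% in these data, passing the limit was not always enough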;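 note: compound pretreatment 18-22 h then 72 h combined with doxorubicin; 0% = doxorubicin alone and 100% = vehicle without doxorubicin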); settings: H69AR viability with doxorubicin, CellTiter-Glo luminescence; at 10 µM; stronger effect = higher value
[13] = viability of HCT116 without oncogenic beta-catenin – human colon tumor cells, pilot screen (AID 823;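 active = cell viability at or below a set limit in both duplicate runs, the limit being the all-compound median minus 4 SD, cut at about 23% in these data, passing the limit was not always enough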;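 note: 0% = wells killed by 20 µM Hyamine and 100% = untreated DMSO cell wells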); settings: HCT116 beta-catenin knockout viability, CellTiter-Glo, 60 h; at 10 µM; stronger effect = lower value
[14] = viability of PTEN-null HCT116 cells – cell-based, HCT116 clonal line, CellTiter-Glo, pilot screen (AID 824;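 active = viability at or below 27.92% in each of two runs, the all-compound median minus 4 SD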;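 note: 0% = 20 µM Hyamine control and 100% = vehicle cell control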); settings: HCT116 PTEN-deleted viability, 60 h, at 10 µM, stronger effect = lower value
[15] = RAM pathway blockade in budding yeast – dse1pr::URA3 reporter, 5-FOA selection, pilot screen (AID 869;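 active = inhibition over a set limit, the all-compound mean plus 3 SD, in both replicate runs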;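 note: 0% = DMSO wells with no growth and 100% = 10 µM 1-NA-PP1 with full growth; RAM network block rescues cells from 5-FOA so hits raise OD615 growth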); settings: S. cerevisiae dse1pr::URA3 5-FOA growth, OD615, 2 d, at 10 µM, stronger effect = higher value
[16] = RAM signaling pathway blockade in yeast – S. cerevisiae, Pdr1DBD-CYC8 efflux-inhibited sensitized strain, primary screen (AID 1298;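 active = RAM network inhibition above 8.4% in each of two replicates, 3 SD over the compound average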;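 note: 0% = DMSO untreated cells without growth and 100% = 10 µM 1-NA-PP1 full growth; higher means more yeast growth rescued from 5-FOA killing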); settings: S. cerevisiae cbk1-as DSE1-URA3 strain, 5-FOA growth OD615, 2 d; at 50 µM; stronger effect = higher value
[17] = H69AR cells + 2 uM doxorubicin, measured here: viability with 2 uM doxorubicin, stronger effect = lower value
[18] = H69AR cells, compound alone cytotoxicity

Sequence of Pantothenate synthetase (Mycobacterium tuberculosis (strain ATCC 25618 / H37Rv)) (P9WIL5 whole entry, looked up): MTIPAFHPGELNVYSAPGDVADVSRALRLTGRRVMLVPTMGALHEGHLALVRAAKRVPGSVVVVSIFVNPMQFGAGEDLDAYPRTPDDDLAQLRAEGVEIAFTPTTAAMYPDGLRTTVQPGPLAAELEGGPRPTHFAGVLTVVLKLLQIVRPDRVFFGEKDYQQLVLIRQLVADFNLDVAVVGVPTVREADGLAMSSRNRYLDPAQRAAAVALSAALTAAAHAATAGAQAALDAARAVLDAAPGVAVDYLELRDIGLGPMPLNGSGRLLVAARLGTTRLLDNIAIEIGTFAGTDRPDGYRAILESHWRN
Sequence of Receptor tyrosine-protein kinase erbB-2 (Homo sapiens) (P04626 whole entry, looked up): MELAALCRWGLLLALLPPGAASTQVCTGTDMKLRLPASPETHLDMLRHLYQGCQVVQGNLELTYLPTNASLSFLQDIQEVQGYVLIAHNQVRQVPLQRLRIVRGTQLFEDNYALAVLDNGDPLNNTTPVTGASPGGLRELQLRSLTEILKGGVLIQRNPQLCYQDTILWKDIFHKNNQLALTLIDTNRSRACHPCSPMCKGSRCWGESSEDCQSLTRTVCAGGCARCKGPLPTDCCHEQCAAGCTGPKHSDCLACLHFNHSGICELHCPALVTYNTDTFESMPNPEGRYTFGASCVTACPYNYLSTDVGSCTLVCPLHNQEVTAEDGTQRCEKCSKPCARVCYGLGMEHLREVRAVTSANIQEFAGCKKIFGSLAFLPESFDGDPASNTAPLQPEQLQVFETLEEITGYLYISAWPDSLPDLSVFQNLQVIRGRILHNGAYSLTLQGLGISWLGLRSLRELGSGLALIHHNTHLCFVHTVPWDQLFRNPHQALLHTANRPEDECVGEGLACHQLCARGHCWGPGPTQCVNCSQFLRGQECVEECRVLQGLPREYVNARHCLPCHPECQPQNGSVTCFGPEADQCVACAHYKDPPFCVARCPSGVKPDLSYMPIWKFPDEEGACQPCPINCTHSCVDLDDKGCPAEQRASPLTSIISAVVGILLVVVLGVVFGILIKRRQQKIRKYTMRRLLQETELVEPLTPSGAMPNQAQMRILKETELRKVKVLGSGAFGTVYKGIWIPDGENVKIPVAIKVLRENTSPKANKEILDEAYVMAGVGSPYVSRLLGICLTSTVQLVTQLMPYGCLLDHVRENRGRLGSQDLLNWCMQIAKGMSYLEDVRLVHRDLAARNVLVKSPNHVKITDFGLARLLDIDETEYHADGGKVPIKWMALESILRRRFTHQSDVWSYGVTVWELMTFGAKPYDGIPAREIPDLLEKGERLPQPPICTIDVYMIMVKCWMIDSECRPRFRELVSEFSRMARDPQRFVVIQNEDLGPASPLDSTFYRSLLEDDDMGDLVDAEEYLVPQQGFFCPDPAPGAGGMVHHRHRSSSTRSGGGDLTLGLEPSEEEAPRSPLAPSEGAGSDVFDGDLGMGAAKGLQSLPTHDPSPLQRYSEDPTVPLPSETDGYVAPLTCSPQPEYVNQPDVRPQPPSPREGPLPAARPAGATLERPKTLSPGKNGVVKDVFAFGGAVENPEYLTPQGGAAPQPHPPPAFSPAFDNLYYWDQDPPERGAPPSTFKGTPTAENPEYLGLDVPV

| SMILES | inhibition [1] | viability [2] [%] | Her2 level [3] | viability [4] | viability [5] | viability [6] | differential viability (reversal) ([7]; H69AR cells + 2 uM doxorubicin) | viability [7, 17] [%] | viability [7, 18] [%] | inhibition [8] | inhibition [9] | growth inhibition [10] | growth inhibition [11] | viability increase [12] | viability [13] | viability [14] | inhibition [15] | RAM network inhibition [16] |
| --- | --- | --- | --- | --- | --- | --- | --- | --- | --- | --- | --- | --- | --- | --- | --- | --- | --- | --- |
| c1ccc(C2NCc3ccccc3-n3cccc32)cc1 (stereo not given) | 0% (inactive) | 86 | 93.5% (inactive) | 86% (inactive) | 104% (inactive) | 84.2% (inactive) | 5.83% (inactive) | 78.4 | 84.2 | -4.53% (inactive) | 1.67% (inactive) | -19% (inactive) | -22.7% (inactive) | -3.44% (inactive) | 68.2% (inactive) | 78.5% (inactive) | 2.53% (inactive) | 2.46% (inactive) |
| CCN(c1ccc(C(O)(C(=O)OC)C(F)(F)F)cc1)S(=O)(=O)c1ccccc1 (stereo not given) | – | – | – | – | – | – | – | – | – | – | – | -4.31% (inactive) | -3.91% (inactive) | 0.9% (inactive) | 99.4% (inactive) | 102% (inactive) | -0.62% (inactive) | 4.74% (inactive) |
| CN(C)C(=O)Oc1ccc(-c2nnco2)cc1 | – | – | – | – | – | – | – | – | – | – | – | 0.38% (inactive) | -1.25% (inactive) | 1.79% (inactive) | 104% (inactive) | 99.7% (inactive) | 1.48% (inactive) | 0.73% (inactive) |
| O=C(C(Cc1ccccc1)NS(=O)(=O)c1ccc(F)cc1)N1CCC2(CC1)OCCO2 (stereo not given) | 0% (inactive) | – | – | 95% (inactive) | 94.2% (inactive) | 79% (inactive) | 15.6% (inactive) | 63.4 | 79 | -0.13% (inactive) | -0.16% (inactive) | -6.55% (inactive) | -17.2% (inactive) | -3.5% (inactive) | 95.4% (inactive) | 93.5% (inactive) | -0.725% (inactive) | 0.31% (inactive) |
| O=C(c1cccs1)C1CN2CCC1CC2 (stereo not given) | 0% (inactive) | 89.5 | 122% (inactive) | 89.5% (inactive) | 94.3% (inactive) | 106% (inactive) | 13.5% (inactive) | 92.8 | 106 | 0.65% (inactive) | -4.33% (inactive) | -13.4% (inactive) | -12.2% (inactive) | -0.68% (inactive) | 97.3% (inactive) | 103% (inactive) | 0.375% (inactive) | 5.95% (inactive) |
| CCCCn1c(C)c(C(=O)OCC)c2c(CN3CCOCC3)c(O)ccc21 | 2% (inactive) | 110 | 92.5% (inactive) | 110% (inactive) | 58.5% (inactive) | 73.3% (inactive) | -6.07% (inactive) | 79.4 | 73.3 | -4.34% (inactive) | 4.33% (inactive) | -15.6% (inactive) | -9.74% (inactive) | -6.39% (inactive) | 68.3% (inactive) | 72.6% (inactive) | -0.155% (inactive) | 2.5% (inactive) |
| COc1ccc(OC)c(N2C(=O)NC(=O)C(CCc3ccncc3)(CCc3ccncc3)C2=O)c1 | 0% (inactive) | 105 | 112% (inactive) | 105% (inactive) | 91% (inactive) | 82.8% (inactive) | -8.92% (inactive) | 91.7 | 82.8 | 0.79% (inactive) | 11.3% (inactive) | -15.9% (inactive) | -9.8% (inactive) | -1.85% (inactive) | 94.8% (inactive) | 94.2% (inactive) | 2.2% (inactive) | 0.12% (inactive) |
| O=P(OCC(F)(F)C(F)F)(N1CCCCC1)N1CCCCC1 | 3% (inactive) | 104 | 108% (inactive) | 104% (inactive) | 106% (inactive) | 117% (inactive) | 17.1% (inactive) | 99.9 | 117 | 2.67% (inactive) | -7.9% (inactive) | -8.86% (inactive) | -5.09% (inactive) | -0.61% (inactive) | 89% (inactive) | 95.5% (inactive) | 0.595% (inactive) | 3.2% (inactive) |
| CN1CCN(c2nc3ccccc3c(=O)n2-c2ccccc2)CC1 | 0% (inactive) | 98.5 | 104% (inactive) | 98.5% (inactive) | 79.9% (inactive) | 86.3% (inactive) | -3.29% (inactive) | 89.6 | 86.3 | 0.64% (inactive) | -1.17% (inactive) | -13.4% (inactive) | -1.59% (inactive) | -2.67% (inactive) | 98.1% (inactive) | 99.3% (inactive) | 2.02% (inactive) | 1.34% (inactive) |
| CCOC(=O)c1c(C)c(P(=S)(N2CCOCC2)N2CCOCC2)n(C)c1C | – | – | – | – | – | – | – | – | – | – | – | -22.4% (inactive) | -3.18% (inactive) | -3.92% (inactive) | 89.1% (inactive) | 87.1% (inactive) | 2.06% (inactive) | 2.36% (inactive) |
